Reference: paper PMC4336329 (PLoS ONE, 2015)
Among all 310,000 compounds or so, about 14,000 (4.5%) showed an effect of 50% or more. Effects have a minus sign here. Many of the other results were omitted from the sample, so strong results are more common in it than they were.

target: human ether-à-go-go-related gene (hERG) potassium channel (human, UniProt Q12809); assay: primary screen, population patch clamp on CHO cells stably expressing hERG; higher = less effect of the substance
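Note: peak tail current of the secondary pulse compared with the same well before compound.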

human ether-à-go-go-related gene (hERG) potassium channel, sequence (Q12809 whole entry, looked up): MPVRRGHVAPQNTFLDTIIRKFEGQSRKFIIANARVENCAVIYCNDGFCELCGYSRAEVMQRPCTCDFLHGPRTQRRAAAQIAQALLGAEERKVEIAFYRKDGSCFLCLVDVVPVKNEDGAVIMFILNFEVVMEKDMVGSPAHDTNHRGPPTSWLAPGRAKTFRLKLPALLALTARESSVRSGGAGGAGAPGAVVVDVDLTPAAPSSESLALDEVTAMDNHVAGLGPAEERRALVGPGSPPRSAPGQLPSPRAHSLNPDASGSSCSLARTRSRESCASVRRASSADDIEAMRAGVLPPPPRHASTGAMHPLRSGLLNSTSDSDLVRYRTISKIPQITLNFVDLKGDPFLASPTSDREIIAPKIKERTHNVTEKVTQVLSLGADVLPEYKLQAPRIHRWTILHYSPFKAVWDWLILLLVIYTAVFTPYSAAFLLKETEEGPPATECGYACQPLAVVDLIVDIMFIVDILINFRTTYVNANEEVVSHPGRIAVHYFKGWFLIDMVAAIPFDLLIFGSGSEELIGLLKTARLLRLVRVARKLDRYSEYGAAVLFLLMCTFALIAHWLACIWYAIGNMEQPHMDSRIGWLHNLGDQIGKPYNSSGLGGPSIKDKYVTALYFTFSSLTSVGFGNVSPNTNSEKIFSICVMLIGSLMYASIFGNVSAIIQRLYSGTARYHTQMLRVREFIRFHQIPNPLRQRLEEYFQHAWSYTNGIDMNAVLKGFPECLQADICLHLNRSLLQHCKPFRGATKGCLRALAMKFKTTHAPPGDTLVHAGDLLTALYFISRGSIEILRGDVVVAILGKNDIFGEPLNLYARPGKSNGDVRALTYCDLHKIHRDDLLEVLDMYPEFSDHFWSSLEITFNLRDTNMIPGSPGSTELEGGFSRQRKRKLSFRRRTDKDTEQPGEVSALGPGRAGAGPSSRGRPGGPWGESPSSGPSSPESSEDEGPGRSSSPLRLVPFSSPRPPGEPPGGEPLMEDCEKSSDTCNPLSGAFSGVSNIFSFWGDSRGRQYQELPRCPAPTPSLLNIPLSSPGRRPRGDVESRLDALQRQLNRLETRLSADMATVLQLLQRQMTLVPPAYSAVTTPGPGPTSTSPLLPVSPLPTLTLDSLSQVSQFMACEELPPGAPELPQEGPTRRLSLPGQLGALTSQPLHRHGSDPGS

Point of comparison: `COCCCNC(=O)CC(NS(=O)(=O)c1ccc(F)cc1)c1ccc(OC)cc1` (stereo not drawn), “hERG current change (%, negative = inhibition) at 10uM” value -1.73%. Against it:
- Cc1c(NS(=O)(=O)c2cccc(C(=O)Nc3ccccc3)c2)c(=O)n(-c2ccccc2)n1C — lower, -11%
- CCn1cc(C(=O)N2CC(C)CC(C)C2)c(=O)c2cc(S(=O)(=O)N3CCCC3)ccc21 (stereo not drawn) — higher, 6.81%
- O=[N+]([O-])c1ccccc1Sc1nccn1Cc1ccccc1 — lower, -21.6%
- NC(=O)CSc1nccn1Cc1ccccc1 — higher, 7.57%
- O=[N+]([O-])c1ccc(Sc2nccn2Cc2ccccc2)cc1 — lower, -59.5%
- O=C(CSc1nccn1Cc1ccccc1)Nc1ccccc1 — higher, 12.4%
- O=[N+]([O-])c1cc(C(F)(F)F)ccc1Sc1nccn1Cc1ccccc1 — lower, -30.3%
- O=[N+]([O-])c1ccc(Sc2nccn2Cc2ccccc2)c([N+](=O)[O-])c1 — lower, -57.9%
- CCCn1c(C(CO)Nc2nc(C)cs2)nc2ccccc21 (stereo not drawn) — lower, -5.83%
- O=C(NC(=S)Nc1ccc(Oc2ccc(Cl)cc2)cc1)c1ccccc1 — higher, 10.7%
- O=C(Nc1nnc(-c2ccc(Cl)cc2)o1)c1cccc(N2C(=O)CCC2=O)c1 — higher, 12.2%
- Cc1noc(C)c1COC(=O)CN(C)S(=O)(=O)c1ccc(Cl)cc1 — lower, -14.4%
- Nc1nc2c(c(=O)[nH]1)CN(Cc1ccccc1)CC2 — higher, 7.8%
- Cl.Nc1c2c(nc3ccccc13)CCCC2.O — lower, -42.3%
- Nc1c2c(nc3ccccc13)CSCC2 — lower, -57.3%
- Nc1c2c(nc3ccccc13)CCN(Cc1ccccc1)C2 — lower, -56.1%
- c1ccc(CN2CCc3nc4ccccc4cc3C2)cc1 — lower, -4.62%
- Cl.Nc1c2c(nc3ccccc13)CCCC2 — lower, -39.7%
- C/C(=N\O)C1(C)N(O)C(C)(C)C(c2ccco2)=[N+]1[O-] (stereo not drawn) — higher, 22.2%
- Cc1cccc(NC(=O)c2nc[nH]c2C(=O)N2CCc3ccccc3C2)c1 — higher, 5.13%
- O=C1NC(Nc2nc3ccccc3s2)(C(F)(F)F)C(=O)N1C1CCCCC1 (stereo not drawn) — lower, -6.17%
- CN(CC(=O)O/N=C(\N)c1cccc([N+](=O)[O-])c1)S(=O)(=O)c1ccccc1 — lower, -24.4%
- Cc1ccc(S(=O)(=O)N(C)CC(=O)O/N=C(\N)c2ccc([N+](=O)[O-])cc2)cc1 — lower, -45.9%
- Cc1ccc(S(=O)(=O)N(C)CC(=O)O/N=C(\N)c2cccc([N+](=O)[O-])c2)cc1 — lower, -66.8%
- N/C(=N\OC(=O)CC1CCCCC1)c1cccc([N+](=O)[O-])c1 — lower, -6.21%
- N/C(=N\OC(=O)CCC1CCCCC1)c1cccc([N+](=O)[O-])c1 — lower, -15.1%
- N/C(=N\OC(=O)CCC1CCCC1)c1cccc([N+](=O)[O-])c1 — lower, -70.4%
- Cc1nnc2sc(-c3ccc(-c4ccc(Cl)c(C(F)(F)F)c4)o3)nn12 — higher, 3.66%
- CCCCSc1nnc(-c2ccc(C)cc2)n1C — lower, -33.7%
- COc1cc(C(=O)Nc2ccc3c(c2)ncn3C(C)(C)C)cc(OC)c1OC — higher, 9.04%
- CCOc1c2ccccc2nn1CCOC — higher, 5.42%
- CCc1ccc2[nH]c(=O)c(CN(Cc3ccco3)C(=S)NCC3CCCO3)cc2c1 (stereo not drawn) — lower, -19%
- CN(C)CCCN(Cc1cc2cc3c(cc2[nH]c1=O)OCO3)C(=S)NCc1ccco1 — lower, -19.2%
- CCN(CC)CCN(Cc1cc2cc(C)ccc2[nH]c1=O)C(=S)NCc1ccco1 — lower, -43.4%
- CCc1ccc2[nH]c(=O)c(CN(CC3CCCO3)C(=S)NCc3ccco3)cc2c1 (stereo not drawn) — lower, -21.6%
- CCc1ccc2[nH]c(=O)c(CN(CCN(C)C)C(=S)NCc3ccco3)cc2c1 — lower, -52%
- CCc1ccc2[nH]c(=O)c(CN(CCN(CC)CC)C(=S)NCc3ccco3)cc2c1 — lower, -67.9%
- O=C1c2cccc3c([N+](=O)[O-])ccc(c23)C(=O)N1c1ccc(Cl)cn1 — higher, 0.201%
- COC(=O)c1cccc(NS(=O)(=O)c2ccc(OC)cc2)c1C — higher, -1.48%
- COc1ccc(-c2cc(C(F)(F)F)nc(SCCC(=O)NCc3ccccc3)n2)cc1 — lower, -14.5%
- CCCOc1ccc(C(=O)Nc2c[nH]c(=O)[nH]c2=O)cc1 — lower, -6.41%
- CCn1c(COc2cccc(OC)c2)nnc1SCC(=O)Nc1cccc(OC)c1 — lower, -41.1%
- N=c1c(C(=O)NC2CCCC2)cc2c(=O)n3ccccc3nc2n1CCCN1CCOCC1 — lower, -78.2%
- N=c1c(C(=O)NC2CCCC2)cc2c(=O)n3ccccc3nc2n1CCN1CCOCC1 — lower, -91.9%
- O=C(c1ccco1)N1CCN=C1SCc1cccc(F)c1 — lower, -6.98%
- Cc1csc2ncc(C(=O)NCCC(c3ccccc3)c3ccccc3)c(=O)n12 — higher, -0.968%
- Cc1cc(-c2nn(C)c(=O)c3ccccc23)cc(C)c1O — higher, 0.868%
- Cc1ccc(S(=O)(=O)N2CCC(=O)N(C(COCc3ccc(Cl)cc3)C(C)C)CC2)cc1 (stereo not drawn) — lower, -51.7%
- Cc1ccc(COCCN2CCN(S(=O)(=O)c3ccc(C)cc3)CCC2=O)cc1 — higher, 6.17%
- Cc1ccc(S(=O)(=O)N2CCC(=O)N(CCOC(=O)Nc3cccc(Cl)c3)CC2)cc1 — lower, -65.7%
- Cc1ccc(S(=O)(=O)N2CCC(=O)N(C(COCc3cccc(Cl)c3)C(C)C)CC2)cc1 (stereo not drawn) — lower, -35.2%
- Cc1ccc(NC(=O)OCCN2CCN(S(=O)(=O)c3ccc(C)cc3)CCC2=O)cc1 — lower, -18.5%
- Cc1ccc(S(=O)(=O)N2CCC(=O)N(CCOC(=O)Nc3cc(C)cc(C)c3)CC2)cc1 — lower, -40.7%
- Cc1ccc(S(=O)(=O)N2CCC(=O)N(CCOCc3ccc(Cl)cc3)CC2)cc1 — lower, -60.1%
- Cc1ccc(S(=O)(=O)N2CCC(=O)N(C(COCc3ccccc3)C(C)C)CC2)cc1 (stereo not drawn) — lower, -23.2%
- Cc1ccc(COCCN2CCN(S(=O)(=O)c3ccccc3)CCC2=O)cc1 — higher, -0.87%
